In the library only some 1.3% were active in any assay of this set; here they are far more common.
Gli-Sufu antag: Gli-Sufu pathway antagonists, primary screen, luciferase luminescence, Sufu-KO-LIGHT cells, uHTS; 340,000 compounds, 0.74% hits; Sufu-KO-LIGHT fibroblasts, Gli luciferase reporter luminescence; inhibition, % at 5 µM; AID 588413, 2011;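 active = inhibition above about 55%, limit read from the data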;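 also: 0% = DMSO-treated cells and 100% = wells with medium but no cells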
SRC3 inh: SRC3 coactivator transcriptional activity inhibitors, primary screen, cell-based, luminescence; Nuclear receptor coactivator 3 (Homo sapiens), Q9Y6Q9; HEK293 GAL4-SRC3 luciferase reporter; inhibition, % at 3.6 µM; 360,000 compounds, 0.17% hits;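 active = inhibition above a per-campaign cutoff, the mean of all compounds plus 3 SD, cut at about 60% in these data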;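 also: 0% = DMSO-treated cells and 100% = gossypol-treated cells at 36 µM; higher means less SRC3-driven luciferase light from the GAL4 reporter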
NR5A2 inv ag: LRH-1 (NR5A2) inverse agonists, primary screen, cell-based, luminescence, HEK293T, StAR-luciferase reporter. LRH-1 transfected, 24 h. inhibition, % at 3.6 µM. 360,000 compounds, 0.13% hits. AID 602396, 2012;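 active = inhibition above the mean inhibition of all tested compounds plus 3 SD, cut at about 73% in these data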;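 also: 0% = DMSO wells and 100% = reporter-only cells lacking LRH-1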
NCOA2 inhibitor: inhibition of GAL4-SRC2 driven luciferase reporter, primary screen, SRC2 inhibitor project, cell-based, luminescence; AID 651957, 2012; inhibition, % at 9 µM; 370,000 compounds, 0.17% hits; HEK293 GAL4-SRC2 luciferase reporter; Nuclear receptor coactivator 2 (Homo sapiens), Q15596;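 active = inhibition above the mean inhibition of all tested compounds plus 3 SD, set per campaign, cut at about 52% in these data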;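 also: 0% = DMSO treated cells and 100% = cells given Gossypol at 36 µM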
NCOA1 inh: SRC1 coactivator transcriptional activity inhibitors, primary screen, cell-based, luminescence. AID 588354, 2011. 360,000 compounds, 0.12% hits. Nuclear receptor coactivator 1 (Homo sapiens), Q15788. inhibition, % at 3.6 µM. HEK293 GAL4-SRC1 luciferase reporter;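 active = inhibition above the campaign mean plus 3 SD, with each screening campaign given its own cutoff, cut at about 60% in these data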;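 also: 0% = DMSO treated cells and 100% = gossypol at 36 µM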
Target sequence (Q15788 whole entry, looked up, the tested form may be a part): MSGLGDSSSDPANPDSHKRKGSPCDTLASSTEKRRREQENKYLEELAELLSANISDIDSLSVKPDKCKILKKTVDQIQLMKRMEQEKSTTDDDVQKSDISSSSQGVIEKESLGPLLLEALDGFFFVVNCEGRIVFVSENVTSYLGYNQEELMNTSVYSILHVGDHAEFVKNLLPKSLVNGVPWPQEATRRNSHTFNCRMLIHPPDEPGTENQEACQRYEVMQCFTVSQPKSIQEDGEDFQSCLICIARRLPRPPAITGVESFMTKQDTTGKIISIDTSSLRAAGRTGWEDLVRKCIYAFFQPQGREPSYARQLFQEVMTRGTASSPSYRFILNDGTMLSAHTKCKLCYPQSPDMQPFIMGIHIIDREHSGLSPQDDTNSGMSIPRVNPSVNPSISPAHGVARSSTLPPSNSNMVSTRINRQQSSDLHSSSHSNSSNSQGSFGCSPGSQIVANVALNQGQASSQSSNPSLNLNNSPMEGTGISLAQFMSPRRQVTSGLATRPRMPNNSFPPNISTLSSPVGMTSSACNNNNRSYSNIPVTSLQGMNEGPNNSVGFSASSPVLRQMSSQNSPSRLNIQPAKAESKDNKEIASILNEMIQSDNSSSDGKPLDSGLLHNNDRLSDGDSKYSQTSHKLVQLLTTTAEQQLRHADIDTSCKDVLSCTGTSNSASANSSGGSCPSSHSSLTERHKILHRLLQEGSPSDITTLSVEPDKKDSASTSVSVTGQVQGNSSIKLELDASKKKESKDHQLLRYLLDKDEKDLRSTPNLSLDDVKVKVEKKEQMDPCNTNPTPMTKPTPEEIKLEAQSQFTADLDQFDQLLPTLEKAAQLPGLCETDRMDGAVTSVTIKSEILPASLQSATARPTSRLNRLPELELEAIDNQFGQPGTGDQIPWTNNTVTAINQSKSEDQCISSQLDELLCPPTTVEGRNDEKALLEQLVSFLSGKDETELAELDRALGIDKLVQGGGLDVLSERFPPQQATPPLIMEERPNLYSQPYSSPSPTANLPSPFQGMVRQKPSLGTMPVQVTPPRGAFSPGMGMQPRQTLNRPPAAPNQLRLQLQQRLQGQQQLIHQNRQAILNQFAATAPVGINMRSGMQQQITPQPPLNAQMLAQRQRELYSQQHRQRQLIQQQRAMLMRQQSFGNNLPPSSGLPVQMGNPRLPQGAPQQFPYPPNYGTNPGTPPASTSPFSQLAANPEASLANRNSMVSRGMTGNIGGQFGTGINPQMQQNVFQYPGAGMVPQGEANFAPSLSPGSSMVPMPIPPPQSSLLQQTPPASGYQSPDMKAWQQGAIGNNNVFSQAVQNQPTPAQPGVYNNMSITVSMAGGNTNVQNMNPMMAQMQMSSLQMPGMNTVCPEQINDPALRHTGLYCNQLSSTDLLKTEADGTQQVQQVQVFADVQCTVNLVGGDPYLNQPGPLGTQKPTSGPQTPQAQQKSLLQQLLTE
NR2F2 inh: NR2F2 transcriptional activity inhibitors, primary screen, cell-based, luciferase reporter, HEK293T, luminescence | COUP transcription factor 2 (Homo sapiens), P24468 | 370,000 compounds, 0.7% hits | inhibition, % at 8.6 µM | HEK293T NGFI-A luciferase reporter | AID 686940, 2013;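 active = inhibition above a per-plate cutoff, mean inhibition of test wells between control levels plus 3 SD, cut at about 38% in these data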;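 also: cells cotransfected with COUP-TFII expression vector driving the NGFI-A reporter; 0% = median of COUP-TF2 test wells and 100% = reporter-only cells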
Gli antag conf: Gli-SUFU pathway antagonists, confirmation, single concentration, luciferase luminescence, Sufu-KO-LIGHT cells; shares compounds with Gli-Sufu antag; inhibition, % at 5 µM; Gli luciferase reporter; 2,500 compounds, 40% hits;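 active = mean inhibition at 5 µM reaching about 45%, limit read from the data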;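 also: plate controls were DMSO-treated cells for no effect and wells lacking cells for full effect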
SufuKO cytotox: cytotoxicity in Sufu-KO-LIGHT cells, confirmation, cytotoxicity control for Gli-SUFU antagonist project, cell-based, ATP luminescence, single concentration; AID 651994, 2013; shares compounds with Gli-Sufu antag; 2,500 compounds, 32% hits; cytotoxicity, % at 5 µM;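 active = mean cytotoxicity at 5 µM above about 25%, limit read from the data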;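 also: cells exposed to compound overnight for roughly 16 to 18 hours; plate controls were DMSO wells with cells for no effect and medium without cells for full effect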
Wnt3a counter: Wnt3a reporter signal inhibition, confirmation, counter-screen for Gli-SUFU antagonist project, Wnt-LIGHT cells, luminescence, single concentration | Wnt3a-driven luciferase reporter | 2,500 compounds, 20% hits | inhibition, % at 6.25 µM | shares compounds with Gli-Sufu antag;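 active = mean inhibition above about 25%, limit read from the data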
* hit, by the source's call.

Cc1ccc(C(=O)N2CCC[C@@H]2C(=O)N2CCC[C@H]2C(=O)NCc2ccccc2)cc1 was read as NCOA2 inhibitor 19.3 and NR2F2 inh 3.1.
For Cc1ccc2c(c1)-c1c(cnn1CC(=O)NCCc1ccccc1F)CO2 the results were NCOA2 inhibitor -1.2 and NR2F2 inh 8.0.
Screening Cc1ccc2c(c1)C1CS(=O)(=O)N(CC(C)C)C(=O)N1C2 (centres undefined) returned NCOA2 inhibitor -42.4 and NR2F2 inh -25.6.
Screening O=C1OCC2=C1C(c1ccc(F)cc1)c1cc3c(cc1N2)OCO3 (centres undefined) returned Gli-Sufu antag 55.7*, SRC3 inh 10.9, NR5A2 inv ag 17.0, NCOA2 inhibitor 15.0, NCOA1 inh 2.8, NR2F2 inh -68.7, Gli antag conf 57.7*, SufuKO cytotox 62.3* and Wnt3a counter 24.8.
O=C(CC1(O)C(=O)Nc2ccccc21)c1ccccc1 (centres undefined) was read as Gli-Sufu antag -17.0, SRC3 inh -14.4, NR5A2 inv ag -13.2, NCOA2 inhibitor -30.1, NCOA1 inh 1.2 and NR2F2 inh 3.5.
For CN(Cc1ccccc1)C(=O)OCc1cn(Cc2ccc(C(F)(F)F)cc2)nn1 the results were NCOA2 inhibitor -25.0 and NR2F2 inh 14.5.
Cc1ccc(S(=O)(=O)CC2CSc3nc(N)cc(=O)n32)cc1 (centres undefined) was read as Gli-Sufu antag 7.7, SRC3 inh -5.4, NR5A2 inv ag -1.8, NCOA2 inhibitor 2.7, NCOA1 inh -12.7 and NR2F2 inh -8.0.
For CCc1c(C)nc2ncnn2c1NCCc1ccc(OC)c(OC)c1 the results were Gli-Sufu antag 16.9, SRC3 inh -28.8, NR5A2 inv ag 13.4, NCOA2 inhibitor -8.7, NCOA1 inh -0.5 and NR2F2 inh 23.3.
`CN1/C(=C\C=N\NC(=O)c2ccc(O)cc2)C(C)(C)c2ccccc21` gave Gli-Sufu antag 75.6*, SRC3 inh 16.4, NR5A2 inv ag -10.5, NCOA2 inhibitor -21.5, NCOA1 inh 9.8, NR2F2 inh -7.1, Gli antag conf 65.1*, SufuKO cytotox 25.5* and Wnt3a counter 11.9.
CCOCCCNC(=S)N1C2CCC1CC(NC(=O)Nc1ccc(C(=O)OCC)cc1)C2 (centres undefined) was read as Gli-Sufu antag 69.6*, SRC3 inh 6.8, NR5A2 inv ag 18.9, NCOA2 inhibitor -1.6, NCOA1 inh 19.3, NR2F2 inh 5.6, Gli antag conf 9.2, SufuKO cytotox 30.5* and Wnt3a counter -12.3.
CC(C)(C)n1nnnc1C(c1ccc2ncccc2c1)N1CCC(O)CC1 (centres undefined) was read as Gli-Sufu antag 62.5*, SRC3 inh 0.2, NR5A2 inv ag -9.3, NCOA2 inhibitor -9.5, NCOA1 inh 4.0, NR2F2 inh -9.2, Gli antag conf 8.5, SufuKO cytotox 10.9 and Wnt3a counter 8.4.
Cc1ccccc1C(=O)N(C)[C@H]1C[C@H]2c3[nH]c4c(-c5ccccc5)cccc4c3CCN2C(=O)[C@H]1[C@H](C)O was read as NCOA2 inhibitor -39.4 and NR2F2 inh 6.5.
Screening CC[C@@H](CCCCCCCn1ccc2ccccc21)CCC(=O)N(c1ccccc1)c1ccccc1 returned NCOA2 inhibitor 12.4 and NR2F2 inh 6.6.
Screening O=C(N/N=C/c1cc2ccccc2nc1Cl)[C@H]1C[C@@H]1c1ccccc1 returned Gli-Sufu antag 73.4*, SRC3 inh 12.8, NR5A2 inv ag 3.9, NCOA2 inhibitor 18.1, NCOA1 inh -7.7, NR2F2 inh 7.8, Gli antag conf 36.9, SufuKO cytotox 17.4 and Wnt3a counter -59.1.
Screening Cc1ccc(Nc2cc(C)nc(NCc3ccccc3)n2)cc1 returned Gli-Sufu antag 51.7, SRC3 inh 14.3, NR5A2 inv ag 17.9, NCOA2 inhibitor 7.7, NCOA1 inh 20.3, NR2F2 inh 29.0, Gli antag conf 28.8, SufuKO cytotox 22.6 and Wnt3a counter -19.1.
`CC1CCN(Cc2c(C(=O)N3CCc4ccccc4C3)nc3ccc(Cl)cn23)CC1` gave Gli-Sufu antag 51.0, SRC3 inh -13.1, NR5A2 inv ag -0.3, NCOA2 inhibitor -5.1, NCOA1 inh -20.4, NR2F2 inh 20.0, Gli antag conf 21.0, SufuKO cytotox 33.0* and Wnt3a counter -43.0.
`Cc1ccc(-n2c(C)c3c(C)nnc(C)c3c2C)cc1C` gave Gli-Sufu antag 29.5, SRC3 inh -12.8, NR5A2 inv ag 3.4, NCOA2 inhibitor -29.9, NCOA1 inh 7.7 and NR2F2 inh -14.7.
For COC(=O)[C@]12CCCCC=C1N(Cc1ccc(OC)cc1)C(=O)[C@@H]2CC(=O)N1CCC(c2ccccc2)CC1 the results were NCOA2 inhibitor -2.4 and NR2F2 inh 0.4.
`CC1(C)CC(NNCCC#N)=CC(=[N+]2CCCC2)C1` gave Gli-Sufu antag 5.1, SRC3 inh 4.5, NR5A2 inv ag 2.1, NCOA2 inhibitor 22.2, NCOA1 inh 7.3 and NR2F2 inh -7.3.
CC(C)(C)c1ccc(CN2C3=NCCCN3c3ccccc32)cc1 was read as Gli-Sufu antag 69.3*, SRC3 inh 26.1, NR5A2 inv ag 9.4, NCOA2 inhibitor 14.5, NCOA1 inh 23.0, NR2F2 inh 7.8, Gli antag conf 60.1*, SufuKO cytotox 25.0 and Wnt3a counter 15.3.
CCCC1CCC2(CCCN2CCOC(=O)Nc2ccc(OC)cc2)CC1 (centres undefined) was read as NR2F2 inh 17.1.
For CCN(CC)C1=CC(=[N+]2CCCC2)CC(C)(C)C1 the results were Gli-Sufu antag 79.4*, SRC3 inh 30.7, NR5A2 inv ag 55.5, NCOA2 inhibitor 12.8, NCOA1 inh 31.0, NR2F2 inh 34.1, Gli antag conf 81.7*, SufuKO cytotox 31.6* and Wnt3a counter 47.8*.

Screens (PubChem)
